The source of these data is PubChem BioAssay (Tox21).

In test [1] the target is Acetylcholinesterase (Homo sapiens) (UniProt P22303). In words: Acetylcholinesterase (AChE) small molecule antagonists: colormetric cell-based qHTS assay (AID 1347395). Further: nearly all actives have a fitted effect of over 30% in size. Further: potency means the concentration at half of the fitted maximal effect. In outline: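 Endogenous AChE of human neuroblastoma SH-SY5Y cells was measured with an Ellman-type DTNB/acetylthiocholine mix. Compound pretreatment lasted 30 min at 37 C; substrate reaction ran 90 min at 37 C.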
For orientation: Quantitative high-throughput screening tests each substance at several concentrations.

For test [2] the target is unchanged. Briefly: Acetylcholinesterase (AChE) small molecule antagonists: enzyme-based qHTS assay (AID 1347397). Further: nearly all actives have a fitted effect of over 55% in size. Further: potency means the concentration at half of the fitted maximal effect. The note with it: Potency: AChE enzyme activity inhibition; outcome: AChE enzyme activity inhibition. In outline:
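Tox21 library chemicals are tested in qHTS format against recombinant human AChE. The enzyme, dispensed at 50 mU/mL, sits with compound for 30 min at room temperature. A DTNB–acetylthiocholine cocktail follows, and colour is read after 10 min.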

Test [3] has the same target. In words: Acetylcholinesterase (AChE) small molecule antagonists: fluorescence cell-based qHTS assay (AID 1347398). Further: nearly all actives have a fitted effect of over 50% in size. Further: potency means the concentration at half of the fitted maximal effect. Conditions: Potency: AChE activity; outcome: AChE activity. In outline:
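Cellular AChE inhibition: SH-SY5Y cells treated with test chemical for 30 min at 37 C, then acetylthiocholine hydrolysis followed over 40 min at room temperature via thiocholine-reactive Thiolite Green fluorescence (490/520 nm).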

Test [4] has the same target. Briefly: Acetylcholinesterase (AChE) small molecule antagonists: enzyme-based qHTS assay with human liver microsomes (AID 1347399). Further: nearly all actives have a fitted effect of over 60% in size. The note with it: Potency: qHTS inhibition; outcome: qHTS inhibition. In outline:
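Recombinant human AChE (50 mU/mL in the enzyme mix) and human liver microsomes (0.25 mg/mL final) were preincubated with compound and NADPH (0.25 mg/mL final) for 30 min at 37 C. Acetylthiocholine/DTNB was then added; thiocholine was read colorimetrically after 10 min at room temperature.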

Structures are written as SMILES. “And” between values parts separate entries of the source, which are not always exact repeats. Identical values can stand only once. Results filed as inconclusive are left out. Some structures have more than one record in an assay (separate samples or runs), and their calls can disagree. The source made the active and inactive calls. The call rests on the fitted dose curve.
On the % scale 0 is the no-effect control and ±100 the full control effect.

Sequence of Acetylcholinesterase (Homo sapiens) (P22303 whole entry, looked up): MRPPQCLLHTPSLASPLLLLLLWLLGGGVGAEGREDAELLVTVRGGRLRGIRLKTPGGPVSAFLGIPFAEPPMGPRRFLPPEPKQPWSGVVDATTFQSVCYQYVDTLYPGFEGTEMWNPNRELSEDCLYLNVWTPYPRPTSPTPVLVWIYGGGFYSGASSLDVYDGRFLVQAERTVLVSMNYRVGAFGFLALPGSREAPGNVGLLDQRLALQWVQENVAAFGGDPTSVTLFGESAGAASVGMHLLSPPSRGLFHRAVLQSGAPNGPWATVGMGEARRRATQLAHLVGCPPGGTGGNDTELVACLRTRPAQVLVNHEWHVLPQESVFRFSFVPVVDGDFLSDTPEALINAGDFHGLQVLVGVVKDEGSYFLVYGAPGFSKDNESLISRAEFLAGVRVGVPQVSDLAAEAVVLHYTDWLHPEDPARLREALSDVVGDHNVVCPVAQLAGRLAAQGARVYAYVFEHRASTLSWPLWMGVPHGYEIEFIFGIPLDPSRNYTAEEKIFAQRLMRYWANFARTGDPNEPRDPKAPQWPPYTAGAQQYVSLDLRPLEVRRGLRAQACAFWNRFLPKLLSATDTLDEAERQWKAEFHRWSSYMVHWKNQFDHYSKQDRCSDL

Take `O=C(O)O`: the activity, negative = inhibition in test [1] is -0.194% [at 10.5 µM] (inactive). Besides, the activity change, negative = inhibition was 0.136% [at 10.5 µM] (inactive) in test [2], 2.47% [at 10.5 µM] (inactive) in test [3] and -6.48% [at 10.5 µM] (inactive) in test [4].
As for `Cc1ccc(C(C)C)cc1O`, the Potency result in test [1], in test [2], in test [3] and in test [4] was “inactive” in each case.
Take `CCC(CC)(CC(=O)Nc1cccc(/C=C/c2nc(C3CCC3)cs2)c1)C(=O)O`: the Potency result in test [1], in test [2], in test [3] and in test [4] was “inactive” in each case.
Turning to `NC=O`, the Potency entry in test [1], in test [2], in test [3] and in test [4] was “inactive” throughout.
With `C=CC(=O)Nc1cc2c(Nc3ccc(F)c(Cl)c3)ncnc2cc1OCCCN1CCOCC1`, the Potency result in test [1], in test [2], in test [3] and in test [4] was “inactive” throughout.
For `Oc1c(Cl)cc(Cl)cc1Sc1cc(Cl)cc(Cl)c1O`, the Potency result in test [1], in test [3] and in test [4] was “inactive” throughout. Moreover, in test [2], the Potency was 40 µM (active) and 72.2 µM (active) and 56.4 µM (active).
For `C[C@@H]1C[C@H]2O[C@@]3(O[C@@H]2C(C)(C)O)[C@H](O)[C@@]2(C)[C@@H]4CC[C@H]5C(C)(C)[C@@H](O[C@@H]6OC[C@@H](O)[C@H](O)[C@H]6O)CC[C@@]56C[C@@]46CC[C@]2(C)[C@@H]13`, the Potency entry in test [1], in test [2], in test [3] and in test [4] was “inactive” throughout.
For `O=C(c1ccccc1)C1(O)CCCCC1`, the Potency result in test [1], in test [2], in test [3] and in test [4] was “inactive” in each case.
`O=c1cc[nH]cc1`: the Potency result in test [1], in test [2], in test [3] and in test [4] was “inactive” throughout.
With `O=c1cc(O)c(Cl)c[nH]1`, the Potency entry in test [1], in test [2], in test [3] and in test [4] was “inactive” throughout.
Turning to `C=CCc1ccc(OC)c(OC)c1`, the Potency entry in test [1], in test [2], in test [3] and in test [4] was “inactive” in each case.
`Cc1cc(C)c(O)c(C)c1`: the Potency entry in test [1], in test [2], in test [3] and in test [4] was “inactive” in each case.
`CCCCN(CCC(=O)OCC)C(C)=O`: the Potency entry in test [1], in test [2], in test [3] and in test [4] was “inactive” each time.
As to `O=C1C(N(CO)C(=O)NCO)N(CO)C(=O)N1CO` (stereo not given), the Potency entry in test [1], in test [2], in test [3] and in test [4] was “inactive” each time.
Consider `C#Cc1ccc(-c2ccccc2F)cc1`, for which the Potency entry in test [1], in test [2], in test [3] and in test [4] was “inactive” throughout.
In the case of `CC(C)(C)c1ccc(OC2CCCCC2O)cc1` (stereo not given), the Potency result in test [1], in test [2], in test [3] and in test [4] was “inactive” in each case.
`CC(C=O)Cc1ccc(C(C)C)cc1` (stereo not given): the Potency entry in test [1], in test [2], in test [3] and in test [4] was “inactive” throughout.
`CC(C)(C)S`: the Potency result in test [1], in test [2], in test [3] and in test [4] was “inactive” throughout.
With `COCCOCCOCCO`, the Potency entry in test [1], in test [2], in test [3] and in test [4] was “inactive” each time.
As for `CCCOCCOCCOCCO`, the Potency entry in test [1], in test [2], in test [3] and in test [4] was “inactive” in each case.
As to `NNC(=O)CP(=O)(c1ccccc1)c1ccccc1`, the Potency result in test [1], in test [2], in test [3] and in test [4] was “inactive” in each case.
For the compound `CC(=O)c1ccccc1O`, the Potency result in test [1], in test [2], in test [3] and in test [4] was “inactive” in each case.
On to `CCCCCCCC(=O)Oc1c(Br)cc(C#N)cc1Br`, for which the Potency entry in test [1], in test [2], in test [3] and in test [4] was “inactive” in each case.
On to `CC(C)(C)C1CCCCC1O` (stereo not given), for which the Potency entry in test [1], in test [2], in test [3] and in test [4] was “inactive” each time.
`CCCCCCCCC(=O)O`: the Potency in test [1] is 3.07 µM (active) and inactive. For the same compound, the Potency entry in test [2], in test [3] and in test [4] was “inactive” in each case.
Consider `O=C(O)c1ccccc1C(=O)O`, for which the Potency result in test [1], in test [2], in test [3] and in test [4] was “inactive” in each case.
Regarding `O=S(O)O`, in test [1], the activity, negative = inhibition is 0.406% [at 23.6 µM] (inactive). The activity change, negative = inhibition in test [2] is -0.777% [at 23.6 µM] (inactive); in test [3] it was 0.464% [at 23.8 µM] (inactive); in test [4], -0.486% [at 23.6 µM] (inactive).
Take `CC(=O)c1ccc(C(C)=O)cc1`: the Potency result in test [1], in test [2], in test [3] and in test [4] was “inactive” in each case.
For the compound `CCOC(=O)c1ccc(I)cc1`, the Potency entry in test [1], in test [2], in test [3] and in test [4] was “inactive” each time.
As to `Nc1ccc(S(=O)(=O)Nc2ccc(Cl)nn2)cc1`, the Potency result in test [1], in test [2], in test [3] and in test [4] was “inactive” in each case.
As to `CC(C)c1ccc(C(=O)N=C(N)N)cc1S(C)(=O)=O`, the result in test [1], in test [2], in test [3] and in test [4] was inactive.
With `CCC(C(=O)OCCN1CCOC(c2ccccc2)C1C)c1ccccc1` (stereo not given), the Potency entry in test [1], in test [2], in test [3] and in test [4] was “inactive” throughout.
For `Nc1nc(Cl)cc(Cl)n1`, the Potency result in test [1], in test [2], in test [3] and in test [4] was “inactive” throughout.
For the compound `NC(=O)/N=N/C(N)=O`, the Potency was 63.5 µM (active) in test [1]; 71.2 µM (active) in test [2]; 7.12 µM (active) and 31.7 µM (active) in test [3]. The Potency result in test [4] is “inactive”.
In the case of `C1CC(COCC2CO2)CCC1COCC1CO1` (stereo not given), the Potency entry in test [1], in test [2], in test [3] and in test [4] was “inactive” throughout.
As for `CC(C)CCCCCCc1ccc(O)cc1`, the Potency entry in test [1], in test [2], in test [3] and in test [4] was “inactive” each time.
On to `[Na+]`, for which the Potency result in test [1], in test [2], in test [3] and in test [4] was “inactive” in each case.
For the compound `CC1(C)C(=O)N(Cl)C(=O)N1Cl`, the Potency entry in test [1], in test [2], in test [3] and in test [4] was “inactive” in each case.
Regarding `CC(CCC(=O)O)C(=O)O` (stereo not given), the Potency result in test [1], in test [2], in test [3] and in test [4] was “inactive” each time.
In the case of `CC(=O)c1ccc(O)c(C(N)=O)c1`, the Potency entry in test [1], in test [2], in test [3] and in test [4] was “inactive” throughout.
In the case of `CC(=O)OC/C=C(\C)CC/C=C(\C)CCC=C(C)C`, the Potency entry in test [1], in test [2], in test [3] and in test [4] was “inactive” each time.
For the compound `CCN1CCCC(OC(=O)C(c2ccccc2)c2ccccc2)C1` (stereo not given), the Potency result in test [1], in test [2], in test [3] and in test [4] was “inactive” throughout.
As for `Cc1cc2c(C(C)C)c(O)c(O)c(C=O)c2c(O)c1-c1c(C)cc2c(C(C)C)c(O)c(O)c(C=O)c2c1O`, the Potency entry in test [1], in test [2], in test [3] and in test [4] was “inactive” each time.
As for `CCCCCCCCCCCC(=O)OCC(O)CO` (stereo not given), the Potency entry in test [1], in test [2], in test [3] and in test [4] was “inactive” in each case.
In the case of `FC(F)(F)C(Cl)Br` (stereo not given), the Potency entry in test [1], in test [2], in test [3] and in test [4] was “inactive” each time.
On to `O=C(O)COC(=O)Cc1ccccc1Nc1c(Cl)cccc1Cl`, for which the Potency result in test [1], in test [2], in test [3] and in test [4] was “inactive” throughout.
Consider `C[C@@H]1NC(=O)[C@@H](N)CNC(=O)[C@H](C2CCNC(N)=N2)NC(=O)/C(=C/NC(N)=O)NC(=O)[C@H](CNC(=O)C[C@@H](N)CCCN)NC1=O` (stereo not given in full), for which the activity, negative = inhibition in test [1] is -1.67% [at 0.435 µM] (inactive). Also, the activity change, negative = inhibition in test [2] was -0.97% [at 0.435 µM] (inactive); in test [3] it was 6.12% [at 0.439 µM] (inactive); in test [4] it was -1.43% [at 0.435 µM] (inactive).
For the compound `O=C(CO)[C@@H](O)[C@H](O)[C@H](O)CO`, the Potency entry in test [1], in test [2], in test [3] and in test [4] was “inactive” each time.
For the compound `CCCCCCCCCCCCOCCO`, the Potency entry in test [1], in test [2], in test [3] and in test [4] was “inactive” in each case.
As to `CCCCCCCCCCCCS`, the Potency result in test [1], in test [2], in test [3] and in test [4] was “inactive” throughout.
Regarding `CCOc1ccc(NC(C)=O)cc1`, the Potency result in test [1], in test [2], in test [3] and in test [4] was “inactive” each time.
In the case of `COC(=O)C1=C(C)NC(C)=C(C(=O)OCC(C)C)C1c1ccccc1[N+](=O)[O-]` (stereo not given), the Potency result in test [1], in test [2], in test [3] and in test [4] was “inactive” each time.
In the case of `COc1ccc([N+](=O)[O-])cc1N`, the Potency result in test [1], in test [2], in test [3] and in test [4] was “inactive” throughout.
For `C=C1C(=C/C=C2\CCC[C@]3(C)[C@@H]([C@H](C)/C=C/[C@@H](O)C4CC4)CC[C@@H]23)C[C@@H](O)C[C@@H]1O`, the Potency result in test [1], in test [2], in test [3] and in test [4] was “inactive” each time.
For the compound `CC(=O)SCc1ccco1`, the Potency entry in test [1], in test [2], in test [3] and in test [4] was “inactive” in each case.
In the case of `C[C@@H](CN1CC(=O)NC(=O)C1)N1CC(=O)NC(=O)C1`, the Potency result in test [1], in test [2], in test [3] and in test [4] was “inactive” each time.
With `COC[C@H](c1ccc(C(F)(F)F)cc1)N1CCN(C2(C)CCN(C(=O)c3c(C)ncnc3C)CC2)C[C@H]1C`, the Potency result in test [1], in test [2], in test [3] and in test [4] was “inactive” throughout.
Turning to `Clc1ccc2c(c1)Nc1ccccc1S2`, the Potency result in test [1], in test [2], in test [3] and in test [4] was “inactive” each time.
Regarding `C=CC(=O)CC`, the Potency result in test [1], in test [2], in test [3] and in test [4] was “inactive” throughout.
As for `CCCCCC#CC(=O)OC`, the Potency entry in test [1], in test [2], in test [3] and in test [4] was “inactive” each time.
